# The list is not random: actives were taken first. Their share in the collection is about 7.1%.
# SW480 rereplic: induces DNA re-replication in SW480 colon adenocarcinoma cells; SW480 DNA re-replication, Hoechst DNA content imaging, 48 h; Potency, µM (top dose mostly 46.1 µM), for the others: at the top dose re-replication activation, usual class: activators; hit rate 1.8% among 340,000; AID 624297; further: % of control where 0% means no effect; nearly all actives have a fitted effect of over 55% in size
#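 Treated cells incubate 48 hr (37 C, 5% CO2), are stained 40 min with Hoechst, and nuclear fluorescence is enumerated; a rise in nuclei with high DNA signal marks re-replication.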
# p53 reactivation: restores transcriptional activity of mutant p53 | H1299 p53-A138V BP100-luciferase reporter, luminescence, 24 h | Potency, µM (highest dose often 92.2 µM), without a hit: at the top dose activity change, positive = activation, hits mostly activators | hit rate 0.063% among 320,000; further: % of control where 0% means no effect; nearly all actives have a fitted effect of over 45% in size
#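 H1299 (p53-null), stable ts p53-A138V + BP100-Luc; 1000 cells/well, Opti-MEM/10% FBS; cpd 4 pt, 1:5; 24 h, 37 deg C, 5% CO2; detection reagent 10 min RT; luminescence.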
# ELG1 repair inh: ELG1-dependent DNA repair inhibition. HEK293T ELG1-luciferase reporter, luminescence, 16 h; DNA damage induced by 5-fluorouridine. Potency, µM (titrated, usually from 46.1 µM), without a hit: at the highest dose activity change, negative = inhibition, hits mostly inhibitors. hit rate 2.3% among 330,000. AID 504467; further: on the % scale 0 is the no-effect control and ±100 the full control effect; nearly all actives have a fitted effect of over 55% in size
#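 Overnight (16 hr) co-exposure of 2,000 cells/well to 5-fluorouridine and compound at 37 °C preceded detection. Luciferase was quantified via ONE-Glo luminescence; loss of signal denotes inhibition.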
# ELG1 genotoxic: induces genotoxicity in HEK293T cells with luciferase-tagged ELG1. AID 504466. hit rate 1.3% among 330,000. Potency, µM (doses to about 46 µM), for inactives: at the top dose activity change, positive = activation, actives largely listed as activators. HEK293T ELG1-luciferase reporter, luminescence, 16 h; further: % of control where 0% means no effect; nearly all actives have a fitted effect of over 60% in size
#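 After overnight (16 hr) compound treatment at 37 °C, ELG1-luciferase HEK293T cells were lysed with ONE-Glo; luminescence quantified 30 min later at room temperature.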
# MCF10A rereplic: induces DNA re-replication in MCF 10a normal breast cells | MCF 10A DNA re-replication, Hoechst nuclear intensity, 48 h | Potency, µM (doses to about 46.1 µM), inactives show top-dose activity, positive = re-replication, hits mostly activators | hit rate 2.9% among 350,000 | AID 624296; further: % of control where 0% means no effect; nearly all actives have a fitted effect of over 50% in size
# A-T KAP1 phos: potential ataxia-telangiectasia treatment | Potency, µM (doses to about 57.5 µM), inactives show at the top dose activation, hits mostly activators | hit rate 0.19% among 320,000 | AID 485349 | F2112 A-T fibroblasts, KAP-1 phosphorylation AlphaLISA; neocarzinostatin DNA damage 30 min before lysis; further: % of control where 0% means no effect; nearly all actives have a fitted effect of over 45% in size
#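 hTERT-immortalized A-T patient fibroblasts (F2112), 500 cells/well in OPTI-MEM, 1% FBS, got compounds for 60 min, then NCS for 30 min at 37C. Lysates were then assayed for phospho-KAP-1 by AlphaLISA (anti-pKAP1 donor, anti-KAP1 acceptor beads), 6 hr at 25C.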
# Active calls of the source: *; u = inconclusive; x = no result given; [ ] = another dose, or the depositor's remark. The call rests on the fitted dose curve; in most records, active means well fitted curve in the direction sought with a large enough effect; inconclusive means small, poorly fitted or top-dose-only effect, or another doubt; inactive means no such curve, though single readings can be large; an effect the other way counts as inactive or inconclusive. Potency means the concentration at half of the fitted maximal effect.
SMILES,SW480 rereplic,p53 reactivation,ELG1 repair inh,ELG1 genotoxic,MCF10A rereplic,A-T KAP1 phos
CCN(CC(=O)NCc1cccs1)C(=O)c1cc(Br)ccc1O,3.5%,-3.4%,u,-0.5%,14.5%,-6.1%
CC(C)[C@H](NC(=O)N1CCn2c1nc1ccccc12)C(=O)N1CCCCC1,0.9%,-3.8%,2.5%,-0.3%,-27.5%,-9.3%
c1ccc(-c2noc(-c3cccnc3)n2)nc1,-2.2%,u,u,5.17µM*,-3.0%,5.1%
Cc1cc(C(=O)N/N=C\c2cc(C(C)(C)C)c(O)c(C(C)(C)C)c2)n[nH]1,-3.1%,5.6%,-19.0%,-38.9%,u,-0.5%
COc1cc(/C=C/C(=O)O)cc(S(=O)(=O)N2CCN(S(=O)(=O)c3ccc(Cl)cc3)CC2)c1OC,-1.1%,-0.1%,-4.0%,1.8%,u,2.9%
COc1ccc(N2CCN(C(=O)CCCSc3nc4ccccc4[nH]3)CC2)cc1,0.9%[9.22 µM],-0.6%,23.1µM*,-14.6%,-2.6%,x
CCCNc1c(NS(=O)(=O)c2ccc(C(C)(C)C)cc2)c(=O)oc2ccccc12,-16.7%,u,-1.6%,-0.1%,2.2%,8.5%
CCOC(=O)NC(=O)COC(=O)CCCSc1nc2ccccc2s1,-9.5%,0.1%,1.0%,1.6%,3.7%,-1.0%
CCOc1ccc(NC(=O)CSc2nc3ccccc3nc2N2CC(C)OC(C)C2)cc1 (stereo unspecified),-0.9%,6.3%,-22.5%,-0.3%,8.5%,1.5%
Cc1ccccc1OCC(=O)Nc1ccc(N2CCN(C)CC2)c(Cl)c1,u,u,u,u,14.6µM*,-5.0%
Cc1cc(OC(C)C(=O)NCc2cccnc2)c2c(C)cc(=O)oc2c1 (stereo unspecified),0.6%,0.6%,u,3.6%,-0.6%,-12.5%
O=C(Nc1ccc(F)cc1)N(CCCN1CCOCC1)Cc1cc2cc3c(cc2[nH]c1=O)OCCO3,-7.7%,2.7%,u,-0.6%,6.5%,14.1µM*
Oc1c(C(c2ccccc2)N2CCOCC2)ccc2ccccc12 (stereo unspecified),u,x,x,x,16.4µM*,x
CCN(CC)c1ccc2cc(-c3nnc(-c4ccncc4)o3)c(=O)oc2c1,1.8%,u,u,u,-0.6%,17.4%
CCCCn1c(C)cc2c(c1=O)C1O[C@](CCCC)(Cc3cc(C#N)ccc31)O2,x,x,x,x,x,12.6%[11.5 µM]
CCOC(=O)N1CCN(C(=O)C(NC(=O)c2ccc(C(C)(C)C)cc2)C(C)C)CC1 (stereo unspecified),u,8.8%,u,-0.9%,29.4%,0.7%
COc1ccc(-n2c(C)c(C)c3c(NCCCO)ncnc32)cc1,-2.8%,8.0%,u,13.8%,-1.5%,-6.3%
COc1cc(/C=N/NC(=O)c2cc(-c3ccccc3OC(C)C)nc3ccccc23)ccc1O,u,-10.2%,u,-6.8%,10.3µM*,-1.4%
COc1cc2oc(=O)cc(-c3ccc(-c4ccc(N(C)C)cc4)cc3)c2c(OC)c1OC,-27.2%,18.1%,-25.0%,13.4%,1.03µM*,21.2%
COC(=O)c1sc(S(=O)(=O)NC(Cc2ccccc2)C(=O)O)c(C(=O)OC)c1C (stereo unspecified),1.6%,11.4%,12.5%,2.2%,-1.7%,-6.4%
O=C(Cc1ccc(NC(=O)C2CCN(C(=O)C3CCCCC3)CC2)cc1)Nc1ccc(C(=O)N2CCOCC2)cc1,2.6%[9.22 µM],x,x,x,46.2%,x
CC(=O)O/N=C/c1c(N2CCOCC2)n(C)c2ccccc12,1.84µM*,-2.5%,u,-9.7%,19.7%,10.6%
N#C/C(=C(/O)c1ccc(Br)s1)c1nc2ccccc2[nH]1,7.31µM*,x,u,2.2%,2.91µM*,8.9%
Cc1ccc(S(=O)(=O)NCC(=O)N(CC2CCCO2)C(C(=O)NCC2CCCO2)C(C)C)cc1 (stereo unspecified),-4.0%,0.4%,1.0%,0.9%,-1.2%,-2.3%
CCCCn1c(SCC(=O)NCc2ccco2)nc2ccccc2c1=O,-6.7%,-0.7%,-3.5%,-2.0%,u,0.9%
SMILES,SW480 rereplic,p53 reactivation,ELG1 repair inh,ELG1 genotoxic,MCF10A rereplic,A-T KAP1 phos
CCOc1cc(/C=C2/C(=O)ON=C2C)ccc1OCc1ccccc1F,23.1µM*,-4.3%,u,11.5%,u,7.9%
CCOc1ccc(OCCC(=O)N(CC)CC(=O)Nc2c(F)cccc2F)cc1,-3.4%,0.5%,0.0%,0.8%,4.7%,-1.5%
COc1ccc(-c2nc(-c3ccncc3)no2)c(OC)c1,-3.5%,0.6%,u,2.91µM*,2.5%,-6.9%
CCn1cc(C(=O)N2CCCC(C(=O)c3ccc4ccccc4c3)C2)cn1 (stereo unspecified),4.7%,-12.2%,u,-8.3%,7.6%,-3.1%
Cc1ccc(NS(=O)(=O)c2cccc(C(=O)N/N=C/c3c(C)nn(-c4ccccc4)c3N3CCCC3)c2)c(C)c1,6.1%,-9.9%,u,-7.4%,14.2%,3.7%
CCOc1cc(C)c(C(C)C)cc1S(=O)(=O)n1cnc(C)c1,u,-5.1%,-6.6%,3.5%,9.2µM*,-5.7%
CCN(CC(=O)NC(=O)Nc1ccccc1F)Cc1ccccc1,0.2%,0.7%,17.5%,18.3µM*,20.2%,9.2%
COc1ccccc1/C=C/C(=O)Nc1nc(N)n(-c2ccccc2)n1,u,2.1%,u,-0.9%,-1.4%,-5.1%
CC(NS(=O)(=O)c1ccc(OCC(=O)N2CCOCC2)c(Cl)c1)c1ccccc1 (stereo unspecified),-9.8%,-4.6%,14.6µM*,2.1%,-3.0%,-2.2%
CC(C)Cc1nc2oc3c(NCC(C)O)ncnc3c2c2c1CCCC2 (stereo unspecified),-2.3%,-4.2%,14.6µM*,-7.0%,-4.2%,5.3%
COc1ccc(-c2cc(C(F)F)n3ncc(C(=O)N4CCN(C(=O)c5ccco5)CC4)c3n2)cc1,-4.0%,-6.8%,3.26µM*,-7.9%,-7.9%,0.1%
Fc1ccc(Nc2ccc3ccccc3n2)c(F)c1,-1.1%,u,u,0.82µM*,1.1%,3.9%
Cc1ccccc1NC(=O)c1snc2c(=O)[nH]cnc12,x,-2.8%,-6.0%,2.2%,x,1.1%
CCOC(=O)C1=C(C)NC2=C(C(=O)CCC2)C1c1cn(Cc2ccc(Cl)cc2Cl)nc1-c1ccccc1 (stereo unspecified),2.82µM*,-23.9%,-9.7%,-5.0%,u,5.7%
CCc1ccc2[nH]c(=O)c(CN(CCCN3CCOCC3)C(=O)Nc3ccc(F)cc3)cc2c1,-0.8%,-1.4%,u,-9.9%,6.9%,0.3%
